Drawing on publication PMC12820563, “FoxP3 forms a head-to-head dimer in vivo and stabilizes its multimerization on adjacent microsatellites”, this text covers binding signal for 32 sequences.

Whole data set: some 16,000 sequences, median “rpm ratio (pull-down/input)” near 0.94, cut for the highest 2% near 1.7. This is one part of a sample in which the highest values are shown more often than they occur.

The target in the assay is T1, MBP-FoxP1dN (Mus musculus, UniProt P58462 326-579).
T1 sequence: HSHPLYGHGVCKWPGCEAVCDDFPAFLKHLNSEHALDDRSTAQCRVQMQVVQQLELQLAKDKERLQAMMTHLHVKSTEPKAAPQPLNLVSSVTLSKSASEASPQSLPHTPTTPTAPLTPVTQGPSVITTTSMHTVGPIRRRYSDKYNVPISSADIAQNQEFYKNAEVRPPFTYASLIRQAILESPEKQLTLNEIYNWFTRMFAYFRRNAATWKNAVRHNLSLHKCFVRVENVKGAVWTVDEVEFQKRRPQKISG
The assay is described as follows: PD-seq (MBP pull-down with sequencing); 20 mM Tris-HCl pH 7.5, 100 mM NaCl, 1.5 mM MgCl2, 0.4 uM protein, 0.1 uM dsDNA library, 30 min, room temperature, amylose pull-down; high values mean tight binding. To be noted: protein: recombinant; tags: His6-MBP; chain copies: 2; dsDNA, one strand shown. The gist of the method: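 E. coli-expressed mouse FoxP3 or FoxP1 fragment, N-terminus removed and tagged with His6-MBP, was used at 0.4 µM against 0.1 µM of a Klenow-filled degenerate double-stranded DNA library. After 30 min at room temperature in Tris pH 7.5 buffer with NaCl and MgCl2, complexes were pulled down on amylose resin and washed three times. Binding is pull-down over input reads-per-million enrichment from pooled replicates of the proteinase K-released, PCR-barcoded, Illumina-sequenced DNA.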
In the case of “GATGATTGTTCTCCCAGCTGATGAATTGAATTTATCGAGTAAACAAATTTTCCTAATCTTTCTGTTCAAGCGCCATCTAC”, the binding signal was 1.05 RPM ratio (pull-down/input).

In the case of “GATGATTGTTCTCCCAGCTGATGAATTGTGTTATTCGAGTAAACAAATTTTCCTAATCTTTCTGTTCAAGCGCCATCTAC”, the binding signal was 2.18 RPM ratio (pull-down/input). The result for “GATGATTGTTCTCCCAGCTGATGAATTAATAACCTCGAGTAAACAAATTTTCCTAATCTTTCTGTTCAAGCGCCATCTAC” reads 1 RPM ratio (pull-down/input). As for “GATGATTGTTCTCCCAGCTGATGAATTCCGAGAGTCGAGTAAACAAATTTTCCTAATCTTTCTGTTCAAGCGCCATCTAC”, the binding signal is 0.749 RPM ratio (pull-down/input). The result for “GATGATTGTTCTCCCAGCTGATGAATTATGTATCTCGAGTAAACAAATTTTCCTAATCTTTCTGTTCAAGCGCCATCTAC” reads 1.45 RPM ratio (pull-down/input); that for “GATGATTGTTCTCCCAGCTGATGAATTAAATTAATCGAGTAAACAAATTTTCCTAATCTTTCTGTTCAAGCGCCATCTAC”, 1.01 RPM ratio (pull-down/input). The result for “GATGATTGTTCTCCCAGCTGATGAATTTCTATGATCGAGTAAACAAATTTTCCTAATCTTTCTGTTCAAGCGCCATCTAC” reads 0.89 RPM ratio (pull-down/input); that for “GATGATTGTTCTCCCAGCTGATGAATTAATAACATCGAGTAAACAAATTTTCCTAATCTTTCTGTTCAAGCGCCATCTAC”, 2.02 RPM ratio (pull-down/input); that for “GATGATTGTTCTCCCAGCTGATGAATTGTTGTTCTCGAGTAAACAAATTTTCCTAATCTTTCTGTTCAAGCGCCATCTAC”, 2.58 RPM ratio (pull-down/input). The same measure for “GATGATTGTTCTCCCAGCTGATGAATTCGATCTATCGAGTAAACAAATTTTCCTAATCTTTCTGTTCAAGCGCCATCTAC”: 0.885 RPM ratio (pull-down/input).

On to “GATGATTGTTCTCCCAGCTGATGAATTTATTACGTCGAGTAAACAAATTTTCCTAATCTTTCTGTTCAAGCGCCATCTAC”, for which the binding signal was 1.11 RPM ratio (pull-down/input). The result for “GATGATTGTTCTCCCAGCTGATGAATTCTTTGTTTCGAGTAAACAAATTTTCCTAATCTTTCTGTTCAAGCGCCATCTAC” reads 1.23 RPM ratio (pull-down/input); that for “GATGATTGTTCTCCCAGCTGATGAATTTATCAAATCGAGTAAACAAATTTTCCTAATCTTTCTGTTCAAGCGCCATCTAC”, 1.28 RPM ratio (pull-down/input); that for “GATGATTGTTCTCCCAGCTGATGAATTTCGTTAATCGAGTAAACAAATTTTCCTAATCTTTCTGTTCAAGCGCCATCTAC”, 0.996 RPM ratio (pull-down/input). The result for “GATGATTGTTCTCCCAGCTGATGAATTAAGTGTATCGAGTAAACAAATTTTCCTAATCTTTCTGTTCAAGCGCCATCTAC” reads 1.28 RPM ratio (pull-down/input); that for “GATGATTGTTCTCCCAGCTGATGAATTCCTATTGTCGAGTAAACAAATTTTCCTAATCTTTCTGTTCAAGCGCCATCTAC”, 2.02 RPM ratio (pull-down/input); that for “GATGATTGTTCTCCCAGCTGATGAATTTTGCTATTCGAGTAAACAAATTTTCCTAATCTTTCTGTTCAAGCGCCATCTAC”, 1.32 RPM ratio (pull-down/input). With “GATGATTGTTCTCCCAGCTGATGAATTGGCTATATCGAGTAAACAAATTTTCCTAATCTTTCTGTTCAAGCGCCATCTAC”, the binding signal was 0.923 RPM ratio (pull-down/input). On to “GATGATTGTTCTCCCAGCTGATGAATTTATTGAATCGAGTAAACAAATTTTCCTAATCTTTCTGTTCAAGCGCCATCTAC”, for which the binding signal was 1.28 RPM ratio (pull-down/input). The result for “GATGATTGTTCTCCCAGCTGATGAATTTTATATGTCGAGTAAACAAATTTTCCTAATCTTTCTGTTCAAGCGCCATCTAC” reads 0.988 RPM ratio (pull-down/input); that for “GATGATTGTTCTCCCAGCTGATGAATTCTTTATTTCGAGTAAACAAATTTTCCTAATCTTTCTGTTCAAGCGCCATCTAC”, 1.03 RPM ratio (pull-down/input). The result for “GATGATTGTTCTCCCAGCTGATGAATTACTGATTTCGAGTAAACAAATTTTCCTAATCTTTCTGTTCAAGCGCCATCTAC” reads 1.24 RPM ratio (pull-down/input). The result for “GATGATTGTTCTCCCAGCTGATGAATTATGTGTATCGAGTAAACAAATTTTCCTAATCTTTCTGTTCAAGCGCCATCTAC” reads 1.92 RPM ratio (pull-down/input); that for “GATGATTGTTCTCCCAGCTGATGAATTTTGACAATCGAGTAAACAAATTTTCCTAATCTTTCTGTTCAAGCGCCATCTAC”, 1.26 RPM ratio (pull-down/input); that for “GATGATTGTTCTCCCAGCTGATGAATTTTATATATCGAGTAAACAAATTTTCCTAATCTTTCTGTTCAAGCGCCATCTAC”, 1.11 RPM ratio (pull-down/input).

On to “GATGATTGTTCTCCCAGCTGATGAATTGAGTGATTCGAGTAAACAAATTTTCCTAATCTTTCTGTTCAAGCGCCATCTAC”, for which the binding signal was 0.981 RPM ratio (pull-down/input).

Regarding “GATGATTGTTCTCCCAGCTGATGAATTACAATGTTCGAGTAAACAAATTTTCCTAATCTTTCTGTTCAAGCGCCATCTAC”, the binding signal was 1.4 RPM ratio (pull-down/input). The result for “GATGATTGTTCTCCCAGCTGATGAATTTTTATTATCGAGTAAACAAATTTTCCTAATCTTTCTGTTCAAGCGCCATCTAC” reads 2.02 RPM ratio (pull-down/input); that for “GATGATTGTTCTCCCAGCTGATGAATTATTTGCTTCGAGTAAACAAATTTTCCTAATCTTTCTGTTCAAGCGCCATCTAC”, 1.56 RPM ratio (pull-down/input); that for “GATGATTGTTCTCCCAGCTGATGAATTGTAATTGTCGAGTAAACAAATTTTCCTAATCTTTCTGTTCAAGCGCCATCTAC”, 1.39 RPM ratio (pull-down/input). The same measure for “GATGATTGTTCTCCCAGCTGATGAATTTTATACGTCGAGTAAACAAATTTTCCTAATCTTTCTGTTCAAGCGCCATCTAC”: 0.957 RPM ratio (pull-down/input). For “GATGATTGTTCTCCCAGCTGATGAATTTATTCTTTCGAGTAAACAAATTTTCCTAATCTTTCTGTTCAAGCGCCATCTAC”, the binding signal is 1.34 RPM ratio (pull-down/input).
